Assay outcomes from PubChem.
12-LOX inh – Primary qHTS assay for inhibitors of human arachidonate 12S-lipoxygenase (ALOX12): Round 2; 1.1% of 580,000 active; purified 12hLO, xylenol orange hydroperoxide absorbance; Potency, µM (top dose mostly 108 µM), inactives show at the top dose activity change, negative = inhibition, actives largely listed as inhibitors; AID 1671190, 2021; further: potency means the concentration at half of the fitted maximal effect
Target sequence (P18054 whole entry, looked up): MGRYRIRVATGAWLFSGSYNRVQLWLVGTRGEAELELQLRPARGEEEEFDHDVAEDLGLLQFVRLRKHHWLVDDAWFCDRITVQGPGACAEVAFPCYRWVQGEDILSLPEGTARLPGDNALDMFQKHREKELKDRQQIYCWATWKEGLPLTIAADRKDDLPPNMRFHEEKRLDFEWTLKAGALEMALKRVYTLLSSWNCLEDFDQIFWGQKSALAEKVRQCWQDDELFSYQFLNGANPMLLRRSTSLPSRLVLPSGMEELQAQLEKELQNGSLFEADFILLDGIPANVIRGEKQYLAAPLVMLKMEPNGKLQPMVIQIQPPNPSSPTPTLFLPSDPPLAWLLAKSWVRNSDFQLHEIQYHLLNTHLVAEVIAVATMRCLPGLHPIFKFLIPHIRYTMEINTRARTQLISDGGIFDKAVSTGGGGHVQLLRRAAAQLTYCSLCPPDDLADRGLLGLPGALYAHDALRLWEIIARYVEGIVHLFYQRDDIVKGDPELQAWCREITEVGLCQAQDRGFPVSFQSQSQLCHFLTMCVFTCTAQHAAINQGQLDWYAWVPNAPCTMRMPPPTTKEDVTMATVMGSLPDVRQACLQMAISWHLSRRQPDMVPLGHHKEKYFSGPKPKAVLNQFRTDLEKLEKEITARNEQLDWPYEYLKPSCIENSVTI
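Purified human 12hLO at 150 nM in 25 mM Hepes, 0.01% Triton X-100, pH 7.0, preincubated 15 min at room temperature with compound. Reaction started with 40 uM arachidonic acid, 30 min at room temperature. Hydroperoxide measured by Fe-xylenol orange, 573/405 nm absorbance ratio.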
DT40 TDP1 CPT – qHTS for Inhibitors of human tyrosyl-DNA phosphodiesterase 1 (TDP1): qHTS in cells in presence of CPT; chicken DT40 Tdp1-/-;hTDP1 cells + 20 nM CPT, ATP luminescence, 48 h; Potency, µM (titrated, usually from 46.2 µM), for the others: top-dose activity change, negative = growth inhibition, most hits filed as inhibitors; 12% of 420,000 active; further: potency means the concentration at half of the fitted maximal effect; nearly all actives have a fitted effect of over 55% in size
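Chicken DT40 Tdp1-/- cells complemented with human TDP1, 400 cells/well, exposed to compounds plus 20 nM camptothecin for at least 48 h at 37 C; viability read as ATP content by CellTiter-Glo luminescence.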
HT1080 IDH1KD tx – qHTS for induction of synthetic lethality in tumor cells producing 2HG: qHTS for the HT-1080-IDH1KD cell line | HT-1080 IDH1 knockdown viability, ATP luminescence, 48 h | Potency, µM (doses to about 46.1 µM), inactives show top-dose activity, negative = toxicity, hits mostly cytotoxic | 2% of 360,000 active;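 further: potency means the concentration at half of the fitted maximal effect; 0% = DMSO wells and -100% = cell-free medium wells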
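In this qHTS, HT-1080 cells depleted of IDH1 are exposed for 48 h at 37 °C to compound titrations. Toxicity is scored from CellTiter-Glo luminescence, with DMSO as full viability and medium alone as none.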
IL1B secr inh – qHTS for Inhibitors of Inflammasome Signaling: IL-1-beta AlphaLISA Primary Screen | 4.7% of 360,000 active | activity change, % at 57.5 µM | THP-1 LPS/ATP IL-1B secretion, AlphaLISA, 16 h; hits give low values | AID 743279, 2014; in the data active means activity change below about -50%; inconclusive means mostly about -30% to -49%
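THP-1 cells pretreated 1 hr with compounds (up to 57.5 uM final), then stimulated with LPS (250 ng/mL final) plus ATP (1.25 mM final); secreted IL-1B measured by AlphaLISA after 16 hr, decreased signal indicating inhibition.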
DT40 TDP1 no CPT – qHTS for Inhibitors of human tyrosyl-DNA phosphodiesterase 1 (TDP1): qHTS in cells in absence of CPT; Potency, µM (series often up to 46.2 µM), inactives show at the highest dose activity change, negative = growth inhibition, most hits filed as inhibitors; DT40 Tdp1-/- hTDP1 cells, no CPT, ATP luminescence, 48 h; 15% of 420,000 active; AID 686978, 2013; further: potency means the concentration at half of the fitted maximal effect; nearly all actives have a fitted effect of over 55% in size
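A cellular qHTS used chicken DT40 cells lacking endogenous Tdp1 but carrying stably transfected human TDP1. Compounds were applied without camptothecin, and cell growth kinetics were judged by ATP-dependent luminescence after ≥48 hr.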
HT1080NT lethal – qHTS for induction of synthetic lethality in tumor cells producing 2HG: qHTS for the HT-1080-NT fibrosarcoma cell line; HT-1080-NT fibrosarcoma viability, CellTiter-Glo ATP luminescence, 48 h; Potency, µM (top dose mostly 46.1 µM), without a hit: at the top dose activity, negative = less viability, hits mostly cytotoxic; 1.6% of 360,000 active; AID 686970, 2013;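 further: NT is the 2HG producing partner of a matched IDH1 knockdown line; potency means the concentration at half of the fitted maximal effect; 0% = DMSO-treated cells and -100% = media-only wells without cells; nearly all actives have a fitted effect of over 55% in size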
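Read-out is CellTiter-Glo luminescence after 10 minutes at room temperature, following 48 hours' compound treatment of HT-1080-NT cells (750 cells/well, RPMI, 5% FBS, 37 degrees C).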
Numbers without * were called inactive; ? = inconclusive; / = no result given; [ ] = remark or other dose. Only a selection was taken, and hits are over-represented in it overall. Unless noted, the call rests on the fitted dose curve; in most records, active means well fitted curve in the direction sought with a large enough effect; inconclusive means small, poorly fitted or top-dose-only effect, or another doubt; inactive means no such curve, though single readings can be large; an effect the other way counts as inactive or inconclusive. Unless noted, on the % scale 0 is the no-effect control and ±100 the full control effect.

SMILES	12-LOX inh	DT40 TDP1 CPT	HT1080 IDH1KD tx	IL1B secr inh	DT40 TDP1 no CPT	HT1080NT lethal
Cc1csc(NC(=O)CSc2nc(C)nc3c2c(=O)n(C)c(=O)n3C)n1	14%	?	2%	24	21µM*	-21%
COc1ccc(C(C#N)=Cc2ccc(NC(C)=O)cc2)cc1	-24%	-2%	2%	-7	-26%	10%
COc1ccc(Cl)cc1NC(=O)COC(=O)c1cc(C)oc1C	182%	?	5%	-28	3.3µM*	-2%
COc1ccccc1-c1cnc(C(O)c2ccccc2)[nH]1 (stereo unspecified)	-7%	-26%	?	-4	?	-7%
CC1Cc2cc(S(=O)(=O)N3CCC(C(=O)Nc4ccccn4)CC3)ccc2N1C(=O)C1CCC1 (stereo unspecified)	-11%	18µM*	-28%	?	21µM*	?
Cc1nnc(NC(=O)CSc2nc(CC(C)C)nc3c2c(=O)n(C)c(=O)n3C)s1	-3%	16µM*	7%	15	10µM*	2%
O=C(COC(=O)C1C2CC3OC(=O)C1C3C2)c1ccccc1 (stereo unspecified)	-6%	/	/	/	/	/
CCCCCCCCN1C(=O)[C@H](CC(=O)NCc2cccc3ccccc23)C[C@@]2(C(=O)OCC)CCCC=C12	-26%	?	?	-17	16µM*	?
CCC(C)Nc1nc(-c2ccccn2)nc2ccccc12 (stereo unspecified)	19%	4.1µM*	?	-20	3.7µM*	?
CCCCCCCCS(=O)c1sc2nc3c(cc2c1N)CCCC3 (stereo unspecified)	?	13µM*	-5%	16	?	-6%
C=CCOc1ccc(Br)cc1CNCC	13%	-12%	5%	-10	-7%	-1%
COc1ccc(C(=O)/C=C/c2ccc(OC(=O)c3cc(OC)c(OC)c(OC)c3)cc2)cc1	-21%	?	?	-83*	21µM*	?
C=CCc1ccccc1OCC(O)CN1CCN(CCN2C(=O)c3cccc4cccc(c34)C2=O)CC1 (stereo unspecified)	?	?	-19%	-70*	?	-12%
Cc1cc(C(=O)N/N=C/c2c(CO)cnc(C)c2O)c2ccccc2n1	1%	?	21µM*	162	?	?
CC(C)C[C@H]1CN([C@@H](Cc2ccccc2)CN2CCCC2CN2C(=S)NC[C@@H]2Cc2ccccc2)C(=S)N1CC1CCCCC1 (stereo partly specified)	?	6.5µM*	13%	-7	7.3µM*	-3%
Nc1ccc(Oc2ccc3nc(-c4ccccc4)c(-c4ccccc4)nc3c2)cc1	0%	?	-7%	-58*	21µM*	-10%
CCOC(=O)c1cc2cc(Oc3cccc(C)c3)ccc2n1C	-1%	/	/	/	/	/
COc1ccc(F)cc1-c1cc(NC(C)=O)c2ncc(-c3cccc(C(F)(F)F)c3)n2c1	?	29µM*	?	?	?	?
O=C(CN1CCC2(CC1)CC(c1ccccc1)C(=O)N2)NCC1CCCCC1 (stereo unspecified)	13%	/	/	/	/	/
COc1cccc(NC(=O)C(=O)NCC(c2ccco2)N2CCc3ccccc3C2)c1 (stereo unspecified)	-14%	?	-11%	-7	?	5%
O=C(NCCc1ccc(Cl)cc1)c1ccc2c(c1)N(Cc1ccc(Cl)cc1)C(=O)CS2	-13%	?	/	/	?	/
CCCn1c(=O)sc2cc(NC(=O)c3ccccc3Cl)ccc21	-13%	21µM*	/	/	?	/
Cc1nc([N+](=O)[O-])cn1CC(O)c1ccc2c(c1)OCO2 (stereo unspecified)	/	-11%	/	/	4%	/
CCc1cc(C(=O)NCCN2Cc3ccccc3OC(c3ccsc3)C2)n(C)n1 (stereo unspecified)	-17%	?	/	/	21µM*	/
CCn1c(/C=C/Nc2ccccc2)[n+](CC)c2ccc(Cl)cc21	?	23µM*	-18%	-3	21µM*	0%
SMILES	12-LOX inh	DT40 TDP1 CPT	HT1080 IDH1KD tx	IL1B secr inh	DT40 TDP1 no CPT	HT1080NT lethal
Cc1cc(NC(=O)CCS(=O)(=O)c2cc(Br)cc3c2N(C(=O)C2CC2)CC3)ccc1Br	?	-12%	/	/	-18%	/
COc1ccccc1NC(=O)COC(=O)c1ccc2c(c1)OCCO2	1%	-13%	-1%	23	?	1%
COc1ccc(C(=O)NC[C@H]2COCc3nc4cc(C(F)(F)F)ccc4n32)cc1	27%[176 µM]	/	/	/	/	/
CC1(C)CC(=O)C2=C(C1)Nc1ccccc1S2	25µM*	-27%	8%	-3	?	10%
COc1ccccc1N(C)S(=O)(=O)c1ccc(Cl)c(C(=O)NCC2(N(C)C)CCCCC2)c1	-13%	?	-11%	?	8.2µM*	-13%
COC1/C=C\OC2(C)Oc3c(C)c(O)c4c(c3C2=O)C2(C=C(NC(=O)/C(C)=C\C=C/C(C)C(O)C(C)C(O)C(C)C(OC(C)=O)C1C)C4=O)OCC(=O)O2 (stereo unspecified)	5µM*	/	/	/	/	/
CCCCNc1nc2c(c(=O)n(C)c(=O)n2C)n1CC(O)COc1ccccc1C (stereo unspecified)	19%	21µM*	/	/	18µM*	/
CC(OC(=O)c1c[nH]c2ccccc12)C(=O)Nc1ccc(N2CCOCC2)cc1 (stereo unspecified)	18%	/	/	/	/	/
CCC(OC(=O)c1cc(C)nc2ccccc12)C(=O)Nc1cc(C)on1 (stereo unspecified)	-21%	/	/	/	/	/
O=C(O)c1ccc(CN2CCOC[C@H]2c2ncc(-c3cccnc3)[nH]2)cc1	10%[176 µM]	/	/	/	/	/
O=C(Nc1cccc(C(=O)OCc2cc(=O)n3c4c(sc3n2)CCCC4)c1)c1ccc(Cl)cc1	?	?	/	/	-20%	/
C=C1/C(=C\C=C2/CCC[C@]3(C)C([C@H](C)CCCC(C)(C)O)CC[C@@H]23)C[C@@H](O)C[C@@H]1O (stereo partly specified)	-1%[12.5 µM]	?	/	/	-21%[4.12 µM]	/
O=C(O)c1ccc(/C=C/c2nc(-c3ccc(Cl)cc3)cs2)cc1	-26%	/	/	/	/	/
COc1ccccc1NC(=O)Cn1c(=O)n(-c2ccc(C)cc2)c(=O)c2ccc(C(=O)NCc3ccco3)cc21	-19%	?	/	/	?	/
CN(C)S(=O)(=O)c1cccc(NC(=O)COC(=O)c2cn(-c3ccccc3)nc2-c2ccccc2)c1	4%	?	0%	-21	21µM*	-6%
CCCCN1CC(=O)N2[C@@H]3c4cc(OC)ccc4OC[C@@H]3[C@H](C(=O)OCC)[C@]2(C)C1=O	10%	-9%	-2%	-2	?	6%
N#Cc1nc(C2CC2)oc1N1CCN(C(=O)c2ccc(=O)[nH]c2)CC1	55%	/	/	/	/	/
CCCCNC(=O)c1cccc(NC(=O)c2ccc(F)cc2)c1	0%	/	/	/	/	/
CCOC(=O)C1=CCC(c2ccc(CC)cc2)N(S(=O)(=O)c2ccc(C)cc2)C1 (stereo unspecified)	15%	23µM*	?	47	9.2µM*	-23%
CC(C)NC(=O)C1=NOC2CN(C(=O)Nc3cccnc3)CC12 (stereo unspecified)	9%[6.33 µM]	/	/	/	/	/
